Consider 29 compounds from PubChem BioAssay AID504333 (National Center for Advancing Translational Sciences (NCATS), 2011).

About 16,000 (4.4%) of roughly 360,000 compounds were called active. Roughly 9% stayed inconclusive and do not appear here. This is one part of a sample in which actives are shown more often than they occur. Values without a mark were called inactive. Calls follow the shape of the dose curve; as a rule, active = well fitted inhibition curve with a large enough effect; inconclusive = small, poorly fitted or top-dose-only effect; inactive = no such curve, though single readings can be large or run the other way.
% is scaled to controls: 0 for no effect and ±100 for the full control effect; potency is read from the fitted curve at half-maximal effect.

Chain of Bromodomain adjacent to zinc finger domain protein 2B (Homo sapiens) (Q9UIF8 whole entry, looked up, the tested form may be a part): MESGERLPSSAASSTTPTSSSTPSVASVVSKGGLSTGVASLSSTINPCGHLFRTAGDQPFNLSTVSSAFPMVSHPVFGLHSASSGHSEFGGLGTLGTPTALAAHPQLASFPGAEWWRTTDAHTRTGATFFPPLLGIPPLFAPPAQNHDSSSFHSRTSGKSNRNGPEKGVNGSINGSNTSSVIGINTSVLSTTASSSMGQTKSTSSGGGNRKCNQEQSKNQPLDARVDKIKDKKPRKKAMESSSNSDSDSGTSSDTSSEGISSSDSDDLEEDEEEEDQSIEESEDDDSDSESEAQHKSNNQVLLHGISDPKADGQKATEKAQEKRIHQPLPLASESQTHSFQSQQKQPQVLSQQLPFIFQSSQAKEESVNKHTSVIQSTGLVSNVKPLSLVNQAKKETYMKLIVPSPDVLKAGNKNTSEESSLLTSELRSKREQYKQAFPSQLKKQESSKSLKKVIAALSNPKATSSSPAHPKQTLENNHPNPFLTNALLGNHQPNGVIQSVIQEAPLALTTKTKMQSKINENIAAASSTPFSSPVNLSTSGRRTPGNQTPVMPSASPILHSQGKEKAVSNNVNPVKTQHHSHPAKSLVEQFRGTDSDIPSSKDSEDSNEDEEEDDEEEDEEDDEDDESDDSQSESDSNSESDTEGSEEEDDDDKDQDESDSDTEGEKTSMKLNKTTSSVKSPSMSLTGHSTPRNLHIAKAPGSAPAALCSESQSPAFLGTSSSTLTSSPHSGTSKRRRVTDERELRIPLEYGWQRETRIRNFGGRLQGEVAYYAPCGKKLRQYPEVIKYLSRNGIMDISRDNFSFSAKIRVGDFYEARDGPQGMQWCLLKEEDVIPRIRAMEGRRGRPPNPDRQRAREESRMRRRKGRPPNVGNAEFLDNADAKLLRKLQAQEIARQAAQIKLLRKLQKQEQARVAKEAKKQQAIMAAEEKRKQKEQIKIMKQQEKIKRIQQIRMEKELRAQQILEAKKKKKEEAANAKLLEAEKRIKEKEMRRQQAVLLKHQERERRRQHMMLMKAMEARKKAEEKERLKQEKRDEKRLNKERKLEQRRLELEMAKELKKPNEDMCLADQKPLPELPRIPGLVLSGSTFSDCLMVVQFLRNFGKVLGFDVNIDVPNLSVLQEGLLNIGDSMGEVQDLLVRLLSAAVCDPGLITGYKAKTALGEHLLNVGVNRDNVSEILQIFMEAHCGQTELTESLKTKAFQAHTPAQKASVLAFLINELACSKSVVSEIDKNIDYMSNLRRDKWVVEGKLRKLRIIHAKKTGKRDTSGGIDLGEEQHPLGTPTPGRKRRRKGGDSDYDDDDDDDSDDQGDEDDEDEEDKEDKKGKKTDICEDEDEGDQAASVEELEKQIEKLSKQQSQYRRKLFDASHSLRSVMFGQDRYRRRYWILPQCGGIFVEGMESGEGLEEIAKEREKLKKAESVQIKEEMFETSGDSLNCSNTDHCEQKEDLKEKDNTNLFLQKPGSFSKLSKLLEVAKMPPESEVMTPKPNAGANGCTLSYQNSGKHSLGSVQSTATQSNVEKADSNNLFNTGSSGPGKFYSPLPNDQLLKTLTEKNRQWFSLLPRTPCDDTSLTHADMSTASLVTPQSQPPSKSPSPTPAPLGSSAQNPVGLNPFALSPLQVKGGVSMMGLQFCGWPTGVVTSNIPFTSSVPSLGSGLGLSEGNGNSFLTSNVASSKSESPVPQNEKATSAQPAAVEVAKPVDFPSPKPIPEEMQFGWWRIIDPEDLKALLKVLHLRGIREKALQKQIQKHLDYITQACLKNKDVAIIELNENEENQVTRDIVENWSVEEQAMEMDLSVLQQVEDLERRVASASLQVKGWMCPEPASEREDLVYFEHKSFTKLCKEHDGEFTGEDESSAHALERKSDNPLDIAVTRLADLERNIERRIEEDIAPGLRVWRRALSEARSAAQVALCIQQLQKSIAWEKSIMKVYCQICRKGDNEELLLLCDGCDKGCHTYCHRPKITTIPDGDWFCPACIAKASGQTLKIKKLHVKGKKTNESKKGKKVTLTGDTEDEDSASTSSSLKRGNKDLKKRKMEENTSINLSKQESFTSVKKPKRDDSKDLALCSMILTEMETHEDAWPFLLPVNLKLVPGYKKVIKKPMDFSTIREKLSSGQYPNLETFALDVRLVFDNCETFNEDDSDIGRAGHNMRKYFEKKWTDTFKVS

This test has as its target Bromodomain adjacent to zinc finger domain protein 2B (Homo sapiens) (UniProt Q9UIF8). In words: qHTS Assay for Inhibitors of BAZ2B. Also: nearly all actives have a fitted effect of over 60% in size. The conditions noted are these: AlphaScreen BAZ2B-H3K14Ac peptide displacement; series mostly up to 114 µM; activity change, negative = inhibition: at the top concentration. The method in brief:
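BAZ2B 50 nM plus b-H3(5-23)K14Ac 50 nM, PBS pH 7.4/0.01% Tween-20, 30 min RT; compound added (max 110 uM), 30 min RT; streptavidin donor/Ni-chelate acceptor beads 10 ug/mL final, 20 min dark; AlphaScreen read.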
Background: qHTS replaces the single test concentration by a dilution series.
In the case of `O=C(COc1ccccc1Cl)Nc1ccc2nc(SCC(=O)N3CCCC3)sc2c1`, the “activity change, negative = inhibition” value was -8.22%. On the same count and under the same terms, the figure for `CC(=O)c1cccc(Nc2ccc3cc(S(=O)(=O)N4CCC(C)CC4)ccc3n2)c1` is 9.61%; for `CC(=O)N1c2ccc(S(=O)(=O)N3CCCCCC3)cc2CC1C(=O)NCc1ccccc1C` (centres undefined) it is -10.3%; for `Cc1csc2nc(COC(=O)c3ccc(NC(=O)COc4ccccc4F)cc3)cc(=O)n12` it is 2.08%. With `COc1cc(C(=O)Nc2ccc(OCc3cc(=O)n4ccc(C)cc4n3)cc2)cc(OC)c1OC`, the “activity change, negative = inhibition” value was -3.88%.

In the case of `CCN1CCN(C(=O)CSc2ccc(C)cc2)CC1`, the “activity change, negative = inhibition” value was -3.19%.

As for `O=C(c1cc(C(=O)N2CCN(c3ccc(F)cc3)CC2)cc([N+](=O)[O-])c1)N1CCN(c2ccc(F)cc2)CC1`, the “activity change, negative = inhibition” value was -32.9%.

As to `O=C1c2ccccc2C2=Nc3ccccc3SC(c3ccccc3F)C12` (centres undefined), the Potency is 8.91 µM (active). For the compound `Cc1ccc(C2C=C(c3ccc(Cl)cc3)Nc3nc(NC(=O)CCC(=O)O)nn32)cc1` (centres undefined), the Potency was 79.4 µM (active). For `O=C(Nc1ccccc1Cl)N1CCC(CN2CCCC2)CC1`, the “activity change, negative = inhibition” value is 2.8%. On the same count and under the same terms, the figure for `Cc1ccc(CSc2nc3cccnc3n2Cc2ccc(C(=O)NC3CC3)cc2)cc1` is 6.32%. With `Cn1nnnc1SCCCNCc1cccc(OCc2ccc(Cl)cc2)c1`, the “activity change, negative = inhibition” value was -10.3%.

As to `COc1ccc(-c2cc(-c3nc(-c4cc(OC)c(OC)c(OC)c4)no3)[nH]n2)c(OC)c1`, the “activity change, negative = inhibition” value is -1.15%. Regarding `COCn1c(COc2ccccc2)nc2ccccc21`, the “activity change, negative = inhibition” value was 0.462%. Same read-out and setting: the figure for `Cc1cc(Cl)ccc1NC(=O)Cc1ccc(NC(=O)N2CCCCc3ccccc32)cc1` is -8.91%; for `Cc1ccc(Nc2nnc(SCC(=O)c3cc4ccccc4o3)s2)cc1C` it is -32.6%. Same read-out and setting: the figure for `Cc1cc(Nc2ccc(C(=O)N3CCCCC3)cc2)c2cccc(C)c2n1` is 0.772%. With `COc1ccc(-c2nn(-c3ccccc3)cc2/C=C2/SC(=S)N(CCCC(=O)O)C2=O)c(C)c1`, the Potency is 50.1 µM (active). For the compound `Cc1ccccc1CNC(=O)c1cccc(NC(=O)c2nsc3ccccc23)c1`, the “activity change, negative = inhibition” value is 3.02%. On the same count and under the same terms, the figure for `CC(C)CNc1ncnc2c1nnn2C` is -10.3%.

`CC(=O)Nc1ccc(S(=O)(=O)Oc2ccc(/C=N/N=C3/NC(=O)C(CC(=O)O)S3)cc2)cc1` (centres undefined): the Potency is 50.1 µM (active). Take `CCOCCc1nn2c(=O)cc(COC(=O)CNC(=O)c3ccc(C(C)(C)C)cc3)nc2s1`: the “activity change, negative = inhibition” value is -6.71%.

With `Cc1cccc(N2CCN(c3c(CN4CCCC4)c(=O)oc4ccccc34)CC2)c1C`, the “activity change, negative = inhibition” value was -9.79%. The same measure, in the same setting: in the case of `COc1ccc(OCCCC(=O)Oc2ccc(OC)cc2)cc1` it was -6.9%.

Take `COc1ccc(C)cc1-n1c(-c2ccc(C)cc2)cc2c1CC(C)(C)CC2=O`: the “activity change, negative = inhibition” value was -31.9%.

In the case of `Cc1c(C(=O)c2cccc([N+](=O)[O-])c2)c2ccccn2c1CCC#N`, the Potency is 50.1 µM (active). On to `Cc1ccc2onc(CC(=O)N3CCN(c4ccc(Cl)cc4)CC3)c2c1`, for which the “activity change, negative = inhibition” value is -1.17%.

Regarding `COc1ccc(Cc2nnc(NC(=O)Cc3cccs3)s2)cc1`, the Potency is 44.7 µM (active). With `COc1ccc(/C=C2/C(=O)OCc3cc(OC)c(OC)cc32)c(OC)c1`, the “activity change, negative = inhibition” value is -4.92%.
